KB-3-1 cytotox: KB-3-1 parental cell cytotoxicity; KB-3-1 viability, CellTiter-Glo ATP luminescence, 72 h; Potency, µM (top dose mostly 46.1 µM), actives largely listed as cytotoxic; 400,000 tested, 1.4% active; AID 1347075; also: potency is read from the fitted curve at half-maximal effect; % is scaled to controls: 0 for no effect and ±100 for the full control effect; nearly all actives have a fitted effect of over 60% in size
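Luminescent ATP read-out (CellTiter-Glo) measures survival of drug-naive KB-3-1 cells after 72 h compound exposure at 37 °C. Titration series was screened from lowest to highest concentration, with DMSO vehicle plates as background controls.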
IL-1B inflam inh: inhibitors of inflammasome signaling (IL-1 beta secretion); THP-1 LPS/ATP IL-1B secretion, AlphaLISA, 16 h; hits give low values; activity change, % at 57.5 µM; 360,000 tested, 4.7% active; AID 743279; in the data active = activity change below about -50%; inconclusive = mostly about -30% to -49%; also: % is scaled to controls: 0 for no effect and ±100 for the full control effect
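Secreted IL-1B measured by AlphaLISA bead assay after 16 h compound exposure of THP-1 cells; compounds (final up to 57.5 uM) added 1 h before LPS (250 ng/mL) and ATP (1.25 mM) stimulation; lower signal means less secretion.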
SW480 rerep: inducers of DNA re-replication in SW480 colon cancer cells | SW480 DNA re-replication, Hoechst DNA content imaging, 48 h | Potency, µM (top dose mostly 46.1 µM), for inactives: at the top dose re-replication activation, hits mostly activators | 340,000 tested, 1.8% active | AID 624297; also: potency is read from the fitted curve at half-maximal effect; % of control where 0% means no effect; nearly all actives have a fitted effect of over 55% in size
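SW480 cells exposed to compounds for 48 hr at 37 C, 5% CO2, then Hoechst-stained 40 min. Nuclear DNA content imaged by fluorescence scanning (405 nm excitation, 500-530 nm emission); re-replication scored as increased high-intensity nuclei.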
MCF10A rerep: inducers of DNA re-replication in MCF 10A breast cells; AID 624296; Potency, µM (top dose mostly 46.1 µM), for inactives: at the highest dose activity, positive = re-replication, actives largely listed as activators; MCF 10A DNA re-replication, Hoechst nuclear intensity, 48 h; 350,000 tested, 2.9% active; also: potency is read from the fitted curve at half-maximal effect; % of control where 0% means no effect; nearly all actives have a fitted effect of over 50% in size
KB-V1 MDR tox: KB-V1 MDR subline cytotoxicity. KB-V1 MDR cells viability, CellTiter-Glo, 72 h. Potency, µM (series often up to 46.1 µM), hits mostly cytotoxic. 400,000 tested, 3.4% active. AID 1347076; also: potency is read from the fitted curve at half-maximal effect; % is scaled to controls: 0 for no effect and ±100 for the full control effect; nearly all actives have a fitted effect of over 60% in size
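Readout: CellTiter-Glo luminescence, 10 min after addition. Cells: KB-V1 MDR subline, 72 h at 37 degrees C with compound. Analysis: corrected, normalized data fitted to concentration-effect curves.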
Numbers without * were called inactive; i = inactive; ? = inconclusive; · = not tested or not shown; [ ] = dose if it differs, or a comment. This is a sample that favours compounds with a hit; in the whole collection about 9.9% have one here. Unless noted, calls follow the shape of the dose curve; as a rule, active = well fitted curve in the direction sought with a large enough effect; inconclusive = small, poorly fitted or top-dose-only effect, or another doubt; inactive = no such curve, though single readings can be large; an effect the other way counts as inactive or inconclusive.

SMILES	KB-3-1 cytotox	IL-1B inflam inh	SW480 rerep	MCF10A rerep	KB-V1 MDR tox
CN1C2=C(C(=O)CC(C)(C)C2)C(c2cccs2)C2=C1CC(C)(C)CC2=O	i	-6	27%	?	i
CC1C(=O)C(C)C(c2cc(Cl)ccc2O)NC1c1cc(Cl)ccc1O (stereo not given)	i	-75*	?	?	i
COc1cccc(C(NC(C)=O)c2nc(-c3ccc(OC)nc3)cs2)c1 (stereo not given)	i	-74*	·	·	i
O=C(c1ccco1)N1CCN(Cc2nnnn2C2CCCCC2)CC1	i	4	-2%	0%	i
CN(Cc1nc(Cc2ccccc2F)no1)Cc1cccc2ncccc12	i	-108*	?	4%	?
Cc1cccc(NC(=O)Nc2ccccc2[N+](=O)[O-])n1	?	-3	-1%	0%	?
CCC(NC(=O)CCCc1ccccc1)c1ccccc1 (stereo not given)	i	13	-52%	?	18µM*
COc1ccc(/C=C/C(=O)c2ccc(O)cc2)cc1CN1CCOCC1	16µM*	-133*	?	?	?
CCCCCCCCNS(=O)(=O)CCNCc1ccc(OC)cc1	i	-61*	8%	?	i
O=C(NC1CCCC1)C1c2ccccc2OCC(=O)N1C1CC1 (stereo not given)	i	42	·	·	i
O=C(NNC(=O)C12CC3CC(CC(C3)C1)C2)c1cnccn1	i	31	10%	-3%	?
Cc1cc(=O)[nH]c(SCC(=O)NC(c2ccccc2)c2ccccc2)n1	i	30	-1%	-3%	i
CCCN1CCc2c(sc(NC(=O)c3ccc(S(=O)(=O)N4CCN(C(=O)OCC)CC4)cc3)c2C(N)=O)C1	i	-98*	21µM*	?	i
CCn1c(COc2cccc(C)c2C)nnc1SCC(=O)N1CCN(c2ccc(OC)cc2)CC1	15µM*	14	-6%	3%	2.3µM*
CCc1cc(C(=O)O)c(NC(=O)C(c2ccccc2)c2ccccc2)s1	i	35	-1%	14%	i
COc1ccccc1NC(=O)c1ccc([N+](=O)[O-])o1	?	-83*	7.3µM*	?	i
CC(C)C(=O)N1CCC(c2nc(-c3ccc(S(=O)(=O)N4CCCC4)cc3)no2)CC1	i	14	-5%	1%	12µM*
CC1(C)Cc2c(sc(NC(=O)C(=O)N3CCOCC3)c2C(N)=O)CO1	i	7	3%	-2%	i
COc1cc(-c2nc3ccccn3c2/N=C/c2cc(OC)c(OC)c(OC)c2)ccc1O	i	?	-5%	3%	i
COc1ccc(/C=N/Nc2nc(=O)[nH]nc2C)cc1OC	i	13	2.9µM*	?	i
O=C(c1ccc(S(=O)(=O)N2CCOCC2)cc1)N(c1cccc(Cl)c1)C1C=CS(=O)(=O)C1 (stereo not given)	i	4	-13%	6%	i
COC(=O)c1ccc(/C=C/C(=O)c2cccc(OC)c2)cc1	i	-101*	?	?	i
CC(=O)OC1C2CCC1C([N+]1(C)CCCCC1)CC2 (stereo not given)	i	32	-6%	-6%	i
CN(Cc1cn[nH]c1-c1cc2ccccc2o1)CC1CCOCC1	i	-14	-2%	-1%	i
FC(F)C(F)(F)Oc1cccc(Nc2nccn3c(-c4ccc5ccccc5c4)cnc23)c1	?	32	·	·	10µM*
SMILES	KB-3-1 cytotox	IL-1B inflam inh	SW480 rerep	MCF10A rerep	KB-V1 MDR tox
O=C(Nc1cc(Cl)cc(Cl)c1)c1coc(=O)c(Br)c1	i	·	?	?	i
O=C(NCCc1ccc(Cl)cc1)c1cc(-c2ccc(Cl)cc2)n[nH]1	i	·	·	·	i
Cc1ccc(OCC(=O)NCc2n[nH]c(=O)c3ccccc23)cc1	i	19	-2%	0%	i
CCCCCOC(=O)C1=C(C)Nc2nnnn2C1c1ccccc1Cl (stereo not given)	i	9	-3%	?	21µM*
O=C(Nc1ccc(-n2cccn2)cc1)C1CCCCN1Cc1cccc2c1OCO2 (stereo not given)	4.1µM*	28	?	3.7µM*	?
Cc1c(NCc2cc(Cl)ccc2O)c(=O)n(-c2ccccc2)n1C	i	-8	-1%	0%	i
COc1ccc(CNC(=O)C2CC(c3ccc(F)cc3)=NO2)cc1 (stereo not given)	i	-2	-4%	?	i
CC12CCC(C1)C(C)(C)C2=O (stereo not given)	·	·	-10%	0%	·
Cc1ccc(OCC(=O)Nc2cccc(-c3nnc(-c4ccccc4)o3)c2)cc1	i	-4	5%	3%	2.3µM*
N#CCc1ccc(OC(=O)c2ccncc2)cc1	i	4	2%	5%	i
CCOCCCNC(=O)c1cc(=O)n(Cc2cccc(C)c2)c2ccccc12	?	21	?	?	9.2µM*
COCCCn1c(=NC(=O)c2ccccc2)c(C#N)cc2c(=O)n3cccc(C)c3nc21	i	49	12%	6.5µM*	i
CCC1=Nc2cc(C(=O)NCCCOC)ccc2Sc2ccc(Br)cc21	0.82µM*	·	·	·	?
COc1ccccc1CNS(=O)(=O)c1ccc(Cl)s1	i	9	-8%	-1%	i
CCO/C(C)=C1/SC(=S)NC1=O	?	-1	-5%[9.22 µM]	5%	i
O=C(c1ccc2c(=O)n(Cc3ccc(Cl)cc3)c(=S)[nH]c2c1)N1CCOCC1	i	-29	?	17%	i
c1ccc2c(c1)Nc1ccncc1S2	i	-94*	-5%	3%	i
Cc1nc(N2C(=O)c3oc4ccccc4c(=O)c3C2c2ccccc2F)sc1C (stereo not given)	i	·	·	·	i
COc1cc(NC(=O)c2cccc(C)c2)c(OC)cc1NC(=O)CN1CCCCC1	i	-62*	7%	11%	i
CC(=O)N1CCc2c(sc3c2c(=O)n(-c2ccccc2Cl)c(=O)n3C)C1	i	·	·	·	i

High-throughput results from PubChem BioAssay.
